Measurements taken from PubChem BioAssay AID602142 (NMMLSC, 2011).
Where “and” joins values, the source holds several entries; their conditions need not be identical. Identical values can stand only once. Some of the results follow. Values without a mark were called inactive. The rule behind the calls is not given here.

Each molecule was assayed against Lethal factor (Bacillus anthracis) (UniProt P15917) (assay: Bacillus anthracis LF protease inhibitors, confirmation, biochemical, multiplex microsphere, cherry pick 1 (AID 602142)). Conditions: multiplex microsphere protease cleavage assay, at 10 µM, active compounds read high.
Sequence of Lethal factor (Bacillus anthracis) (P15917 whole entry, looked up): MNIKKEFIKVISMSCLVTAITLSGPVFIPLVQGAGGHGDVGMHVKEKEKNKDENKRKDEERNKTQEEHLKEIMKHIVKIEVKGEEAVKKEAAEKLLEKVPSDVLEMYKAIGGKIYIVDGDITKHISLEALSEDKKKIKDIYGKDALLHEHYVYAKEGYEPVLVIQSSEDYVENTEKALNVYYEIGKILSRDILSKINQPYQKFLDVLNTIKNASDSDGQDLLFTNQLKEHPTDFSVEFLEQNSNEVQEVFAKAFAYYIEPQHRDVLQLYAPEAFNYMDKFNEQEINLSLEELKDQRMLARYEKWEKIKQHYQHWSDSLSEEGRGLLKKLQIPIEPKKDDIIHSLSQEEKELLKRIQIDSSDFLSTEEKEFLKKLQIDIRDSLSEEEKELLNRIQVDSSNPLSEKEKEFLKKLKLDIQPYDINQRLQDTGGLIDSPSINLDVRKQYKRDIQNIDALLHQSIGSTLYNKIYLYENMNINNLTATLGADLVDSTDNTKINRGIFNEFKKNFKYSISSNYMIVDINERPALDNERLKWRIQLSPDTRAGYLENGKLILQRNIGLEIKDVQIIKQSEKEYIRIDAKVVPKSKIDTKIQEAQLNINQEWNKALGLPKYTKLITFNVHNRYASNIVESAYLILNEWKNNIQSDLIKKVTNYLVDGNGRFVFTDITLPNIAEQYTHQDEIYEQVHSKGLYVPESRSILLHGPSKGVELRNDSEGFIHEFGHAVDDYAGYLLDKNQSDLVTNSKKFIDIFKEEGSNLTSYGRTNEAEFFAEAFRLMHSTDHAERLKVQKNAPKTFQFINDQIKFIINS

With `COc1ccc(C2CC(c3cccs3)=NN2c2nc(C)c(C(C)=O)s2)cc1OC` (centres undefined) the inhibition was 10.5% and 15.1%.

Point of comparison: `Cc1ccc2[nH]cc(CCNC(=O)C3CCCCC3)c2c1`, inhibition 3.7%. Against it:
- Nc1ccccc1Sc1cc(Cl)nnc1Cl — lower, -3.5%
- COc1ccccc1C1CCN(C(=S)Nc2ccc(Br)cc2)CC1 — lower, 1.5%
